This is an account of results in PubChem BioAssay (Tox21).

Inconclusive results are not listed. Some structures have more than one record in an assay (separate samples or runs), and their calls can disagree. The source made the active and inactive calls. Unless noted, calls follow the shape of the full dose curve.

A short description of experiment [1]: Nuclear factor erythroid 2-related factor 2/antioxidant responsive element (Nrf2/ARE) small molecule agonists: qHTS cell viability counter screen in human keratinocytes (AID 1919968; active = well fitted curve in the direction sought with a large enough effect in the repeat runs; an effect the other way counts as inactive or inconclusive; also: nearly all actives have a fitted effect of over 55% in size; also: potency is read from the fitted curve at half-maximal effect). In a few lines: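 Seed 1,500 KeratinoSens cells per well, then incubate 5 h at 37 C/5% CO2. Add compounds in DMSO and incubate 23 h. Add CellTiter-Fluor, wait 1 h and read fluorescence.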

A short description of experiment [2]: Nuclear factor erythroid 2-related factor 2/antioxidant responsive element (Nrf2/ARE) small molecule agonists: luciferase reporter gene qHTS assay in human keratinocytes (AID 1919969). Also: nearly all actives have a fitted effect of over 35% in size. Also: potency is read from the fitted curve at half-maximal effect.
In experiment [3] the target is Gonadotropin-releasing hormone receptor (Homo sapiens) (UniProt P30968). As to the kind of experiment: Human gonadotropin-releasing hormone receptor (GnRHR) small molecule agonists, calcium flux assay in GnRHR-HEK293 cells (AID 1920063). Also: nearly all actives have a fitted effect of over 35% in size. In outline: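 Cells: HEK293 stably expressing human GnRHR. Steps: overnight (18 h) culture, 1 h calcium dye loading at 37 C, compound addition, kinetic fluorescence read at 480/540 nm. Each compound tested at 15 concentrations in triplicate.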

Experiment [4] has as its target KiSS-1 receptor (Homo sapiens) (UniProt Q969F8). Description: Human kisspeptin (KISS1R) small molecule agonists, calcium flux assay in KISS1R-HEK293 cells (AID 1920064; active = well fitted curve in the direction sought with a large enough effect in the repeat runs; an effect the other way counts as inactive or inconclusive). In a few lines:
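Cells plated and incubated 18 h; dye added, 1 h at 37 C; compounds in DMSO pinned in; signal read at 480/540 nm every second for 3 min. Each compound tested at 15 concentrations in triplicate.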

Experiment [5] can be described thus: G protein-coupled receptor (GPCR) small molecule agonists, calcium flux assay: HEK293 wild type cell line counter screen (AID 1920065). In a few lines:
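Counter-screen of the Tox21 10K library for non-specific calcium release: dye-loaded cells received compounds in DMSO and were monitored by kinetic fluorescence (480/540 nm, 3 min). Fifteen concentrations, run in triplicate.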

Experiment [6] is described as follows: p53 small molecule agonists, cell-based qHTS assay with human liver microsomes (AID 1963577).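 Also: p53 response element beta-lactamase reporter cells with liver microsomes plus NADPH.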 In outline:
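With metabolic activation: human liver microsomes (0.5 mg/mL final) plus NADPH (0.5 mg/mL final) added alongside compounds to p53RE-bla cells; 16 h 37 C exposure; beta-lactamase read by LiveBLAzer fluorescence.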

Experiment [7] is described as follows: p53 small molecule agonists, cell-based qHTS assay with rat liver microsomes (AID 1963578). In a few lines: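 Metabolic activation by rat liver microsomes and NADPH, each 0.5 mg/mL final, added right after compounds to p53RE-bla reporter cells (4,000/well, plated 5 h earlier). 16 h at 37 C, then LiveBLAzer substrate for 2 h at room temperature in the dark; fluorescence read-out.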

The nature of experiment [8]: p53 small molecule agonists, cell-based qHTS assay with human liver microsomes: qHTS cell viability counter screen (AID 1963579). Also: nearly all actives have a fitted effect of over 45% in size. In outline: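 Metabolic activation used human liver microsomes and NADPH, both 0.5 mg/mL final, over 16 hours at 37 C on p53RE-bla cells (4,000/well). Cytotoxicity measured by CellTiter-Glo luminescence, 30 min at room temperature.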
The nature of experiment [9]: p53 small molecule agonists, cell-based qHTS assay with rat liver microsomes: qHTS cell viability counter screen (AID 1963580). Also: nearly all actives have a fitted effect of over 45% in size. In a few lines: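 In HCT-116 cells carrying a p53 response element-bla reporter, compounds were metabolically activated in situ by rat liver microsomes with NADPH over 16 h. Cell ATP content then served as the cytotoxicity measure.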
The nature of experiment [10]: p53 small molecule agonists, cell-based qHTS assay: qHTS cell viability counter screen (AID 1963581). Also: nearly all actives have a fitted effect of over 45% in size. In a few lines:
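Cells: HCT-116 with p53 response element-driven beta-lactamase. Treatment: 16 h, 37 C, compounds in DMSO. Read: CellTiter-Glo luminescence after 30 min RT.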

Experiment [11] in a line: p53 small molecule agonists, cell-based qHTS assay (AID 1963582; active = well fitted activation curve with a large enough effect in the signal ratio in the repeat runs, not every such curve was filed as active; the % refers to the signal ratio). In outline:
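Quantitative HTS in p53RE-bla cells: after a 5 h settling period, compounds delivered in DMSO were left on cells for 16 h at 37 C, and reporter induction was measured as fluorescence following 2 h substrate loading.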

The target of experiment [12] is 5-hydroxytryptamine receptor 2A (Homo sapiens) (UniProt P28223). As to the kind of experiment: 5-hydroxytryptamine receptor 2A (HTR2A) small molecule antagonists, cell-based qHTS assay (AID 1963586). Also: nearly all actives have a fitted effect of over 45% in size. In a few lines:
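Antagonist-mode intracellular calcium assay: DOI (4 nM) added after 5 min compound pre-incubation at room temperature to dye-loaded HTR2A-CHO cells. Fluorescence followed for 3 min, sampled every second.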

Experiment [13] has the same target. As to the kind of experiment: 5-hydroxytryptamine receptor 2A (HTR2A) small molecule agonists, cell-based qHTS assay (AID 1963587). Also: nearly all actives have a fitted effect of over 30% in size. In outline:
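HTR2A-CHO cells, plated 18 h at 37 C/5% CO2, dye-loaded 1 h at 37 C; compounds in DMSO added by pin tool (agonist mode). Intracellular calcium flux read as kinetic fluorescence on FDSS over 2 min at 1 s intervals.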

Experiment [14] addresses Muscarinic acetylcholine receptor M1 (Homo sapiens) (UniProt P11229). Description: Cholinergic receptor muscarinic 1 (CHRM1) small molecule antagonists, cell-based qHTS assay (AID 1963588). Also: nearly all actives have a fitted effect of over 40% in size. In outline:
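CHRM1-CHO calcium-flux assay, antagonist mode. Cells were seeded 18 h, dye-loaded 1 h at 37 C and given compound for 5 min at RT, then acetylcholine was added at 50nM. FDSS fluorescence was read 3 min; 15 concentrations, three runs.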

Experiment [15] has the same target. As to the kind of experiment: Cholinergic receptor muscarinic 1 (CHRM1) small molecule agonists, cell-based qHTS assay (AID 1963589). Also: nearly all actives have a fitted effect of over 35% in size. In outline:
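Agonist-mode qHTS in CHO cells stably carrying human muscarinic M1. Intracellular calcium is tracked by fluorescence every second after compound transfer; each compound runs at 15 concentrations in three independent runs.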

A short description of experiment [16]: cAMP Responsive Elements (CRE) small molecule agonists, cell-based qHTS assay (AID 1963590). In a few lines:
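Agonist mode qHTS in CRE-bla HEK 293T cells: compounds dosed from DMSO for 3 h at 37 C/5% CO2, followed by LiveBLAzer B/G FRET substrate for 2 h at room temperature.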

The nature of experiment [17]: cAMP Responsive Elements (CRE) small molecule antagonists, cell-based qHTS assay (AID 1963591; active = well fitted inhibition curve with a large enough effect in the signal ratio in the repeat runs, not every such curve was filed as active; the % refers to the signal ratio). In outline: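 Antagonist mode: test compounds are co-incubated with the adenylyl cyclase activator NKH477 (0.25 uM final) on CRE-bla HEK293T cells for 3 h at 37 °C, followed by LiveBLAzer substrate loading.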
The target of experiment [18] is Beta-2 adrenergic receptor (Homo sapiens) (UniProt P07550). As to the kind of experiment: Adrenergic beta2 receptor (ADRB2) small molecule antagonists, cell-based qHTS assay (AID 1963592). Also: series mostly up to about 92 µM; nearly all actives have a fitted effect of over 50% in size. In a few lines:
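Cells (CHO, stable ADRB2 overexpression) incubated 18-20hr at 37C; compounds added from DMSO; agonist mix (1nM isoproterenol, 100uM IBMX, 25uM Ro-20-1724) added; 0.5hr RT; d2-cAMP and anti-cAMP-cryptate added; 1hr RT; 665/615 nm read.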

Experiment [19] concerns the target D(2) dopamine receptor (Homo sapiens) (UniProt P14416). As to the kind of experiment: Dopamine D2 receptor (DRD2) small molecule agonists, cell-based qHTS assay (AID 1963594). Also: nearly all actives have a fitted effect of over 35% in size. In a few lines:
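HEK293 cells stably expressing DRD2 were cultured 24 h at 37 C, then given Ro20-1724 (0.1 mM final) and compounds for 10 min at room temperature. NKH477 (200nM) was then added for 30 min. cAMP was read by HTRF.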

Experiment [20] shares this target. As to the kind of experiment: Dopamine D2 receptor (DRD2) small molecule antagonists, cell-based qHTS assay (AID 1963595; active = well fitted inhibition curve with a large enough effect in the signal ratio in the repeat runs, with a control signal flat; the % refers to the signal ratio). In outline: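 DRD2-HEK293; 0.1 mM Ro20-1724; cpd 10 min RT; NKH477 200 nM + quinpirole 12 nM, 30 min RT; HTRF cAMP (cAMP-d2/anti-cAMP cryptate), 665/620 nm ratio after 1 h.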

Sequence of Beta-2 adrenergic receptor (Homo sapiens) (P07550 whole entry, looked up): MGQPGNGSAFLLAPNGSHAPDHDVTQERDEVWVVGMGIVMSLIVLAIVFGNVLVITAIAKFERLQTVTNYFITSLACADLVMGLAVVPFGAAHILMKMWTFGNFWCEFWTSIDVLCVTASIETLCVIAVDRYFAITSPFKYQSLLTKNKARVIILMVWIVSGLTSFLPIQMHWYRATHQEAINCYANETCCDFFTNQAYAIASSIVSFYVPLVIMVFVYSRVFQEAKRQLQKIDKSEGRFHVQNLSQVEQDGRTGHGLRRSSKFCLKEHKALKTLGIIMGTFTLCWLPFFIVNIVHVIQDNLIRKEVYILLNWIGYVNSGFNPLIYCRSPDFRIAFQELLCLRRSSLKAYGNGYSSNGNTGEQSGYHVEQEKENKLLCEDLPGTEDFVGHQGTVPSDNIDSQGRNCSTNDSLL
Sequence of D(2) dopamine receptor (Homo sapiens) (P14416 whole entry, looked up): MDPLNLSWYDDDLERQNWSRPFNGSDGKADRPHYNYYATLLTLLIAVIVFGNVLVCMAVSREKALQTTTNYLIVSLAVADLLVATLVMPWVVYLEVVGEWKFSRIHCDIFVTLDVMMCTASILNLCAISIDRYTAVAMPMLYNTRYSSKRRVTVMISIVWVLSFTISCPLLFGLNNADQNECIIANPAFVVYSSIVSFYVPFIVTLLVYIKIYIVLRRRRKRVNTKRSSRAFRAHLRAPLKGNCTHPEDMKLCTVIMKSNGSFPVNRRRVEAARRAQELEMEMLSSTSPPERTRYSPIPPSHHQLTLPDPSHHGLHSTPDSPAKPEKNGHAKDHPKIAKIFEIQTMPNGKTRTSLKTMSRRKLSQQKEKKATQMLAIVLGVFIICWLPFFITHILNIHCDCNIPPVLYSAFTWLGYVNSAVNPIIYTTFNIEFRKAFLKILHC
Sequence of Gonadotropin-releasing hormone receptor (Homo sapiens) (P30968 whole entry, looked up): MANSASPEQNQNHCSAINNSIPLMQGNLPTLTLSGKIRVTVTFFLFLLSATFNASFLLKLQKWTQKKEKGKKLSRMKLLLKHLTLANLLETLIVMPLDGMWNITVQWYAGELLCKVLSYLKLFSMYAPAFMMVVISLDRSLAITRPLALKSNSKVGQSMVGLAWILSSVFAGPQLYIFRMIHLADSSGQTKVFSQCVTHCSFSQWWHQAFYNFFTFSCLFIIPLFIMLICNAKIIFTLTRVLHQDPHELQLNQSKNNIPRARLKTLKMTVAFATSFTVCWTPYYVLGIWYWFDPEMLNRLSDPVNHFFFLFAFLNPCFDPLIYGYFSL
Sequence of 5-hydroxytryptamine receptor 2A (Homo sapiens) (P28223 whole entry, looked up): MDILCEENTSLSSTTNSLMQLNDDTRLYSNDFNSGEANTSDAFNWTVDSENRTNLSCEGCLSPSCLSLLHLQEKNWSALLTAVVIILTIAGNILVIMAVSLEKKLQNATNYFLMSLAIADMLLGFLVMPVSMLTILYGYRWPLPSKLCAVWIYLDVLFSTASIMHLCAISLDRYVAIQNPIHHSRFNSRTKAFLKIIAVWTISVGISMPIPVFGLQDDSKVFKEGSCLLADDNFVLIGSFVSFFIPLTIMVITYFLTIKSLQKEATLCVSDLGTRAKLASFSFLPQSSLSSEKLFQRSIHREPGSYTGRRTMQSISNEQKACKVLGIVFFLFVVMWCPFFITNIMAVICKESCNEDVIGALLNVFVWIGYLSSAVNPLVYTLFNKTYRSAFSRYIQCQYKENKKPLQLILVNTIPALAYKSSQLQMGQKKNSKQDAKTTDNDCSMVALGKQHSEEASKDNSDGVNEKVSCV
Sequence of Muscarinic acetylcholine receptor M1 (Homo sapiens) (P11229 whole entry, looked up): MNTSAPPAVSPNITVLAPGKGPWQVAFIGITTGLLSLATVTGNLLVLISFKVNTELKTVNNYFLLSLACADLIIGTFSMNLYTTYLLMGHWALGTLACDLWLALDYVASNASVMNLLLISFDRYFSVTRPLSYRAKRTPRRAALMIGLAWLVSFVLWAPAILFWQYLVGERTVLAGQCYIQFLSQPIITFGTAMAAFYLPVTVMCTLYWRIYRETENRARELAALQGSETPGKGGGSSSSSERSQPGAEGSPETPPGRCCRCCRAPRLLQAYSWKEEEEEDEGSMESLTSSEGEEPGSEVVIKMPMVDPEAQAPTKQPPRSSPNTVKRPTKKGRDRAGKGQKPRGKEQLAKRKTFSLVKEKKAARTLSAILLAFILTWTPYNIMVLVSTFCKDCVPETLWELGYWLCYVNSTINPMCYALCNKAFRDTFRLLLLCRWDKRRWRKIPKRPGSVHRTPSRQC
Sequence of KiSS-1 receptor (Homo sapiens) (Q969F8 whole entry, looked up): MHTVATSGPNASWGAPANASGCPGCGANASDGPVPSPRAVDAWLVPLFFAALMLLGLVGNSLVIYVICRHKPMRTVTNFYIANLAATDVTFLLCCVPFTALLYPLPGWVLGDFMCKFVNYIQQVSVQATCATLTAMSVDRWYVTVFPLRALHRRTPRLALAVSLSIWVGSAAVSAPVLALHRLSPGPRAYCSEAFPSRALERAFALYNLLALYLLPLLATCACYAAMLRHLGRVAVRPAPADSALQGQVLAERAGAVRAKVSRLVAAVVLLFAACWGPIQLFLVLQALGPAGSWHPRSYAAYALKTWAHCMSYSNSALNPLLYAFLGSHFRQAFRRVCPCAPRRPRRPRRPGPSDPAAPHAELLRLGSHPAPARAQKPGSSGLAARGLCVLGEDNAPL

As to `Cc1cc(=O)[nH]c(=S)[nH]1`, the Potency result in experiment [1], in experiment [2], in experiment [3], in experiment [4], in experiment [5] and in experiment [6] was “inactive” in each case. Moreover, the Potency entry in experiment [7], in [8], in [9], in [10], in experiment [11] and in experiment [12] was “inactive” each time. The Potency result in [13], in experiment [14], in experiment [15], in experiment [16], in [17] and in experiment [18] was “inactive” throughout. For the same molecule, the Potency result in experiment [19] and in experiment [20] was “inactive” throughout.

Regarding `C=C(C)C(=O)OCCC[Si](OC)(OC)OC`, the Potency result in experiment [1], in experiment [2], in experiment [3], in [4], in [5] and in experiment [6] was “inactive” each time. Moreover, the Potency result in [7], in [8], in experiment [9], in experiment [10], in experiment [11] and in experiment [12] was “inactive” each time. For the same molecule, the Potency result in [13], in experiment [14], in [15], in [16], in [17] and in experiment [18] was “inactive” each time. Further, the Potency result in [19] and in experiment [20] was “inactive” each time.

Consider `c1ccc2[nH]ccc2c1`, for which the Potency in experiment [1] is 8.49 µM (active) and inactive; in [2] it was 6.01 µM (active) and inactive. Further, the Potency entry in experiment [3], in experiment [4], in [5], in experiment [6], in experiment [7] and in experiment [8] was “inactive” throughout. Besides, the Potency result in [9], in experiment [10], in [11], in [12], in experiment [13] and in experiment [14] was “inactive” in each case. For the same molecule, the Potency entry in [15], in experiment [16], in [17], in experiment [18], in experiment [19] and in experiment [20] was “inactive” in each case.

For the molecule `CCCCC(CC)COC(=O)/C=C\C(=O)OCC(CC)CCCC` (centres undefined), the Potency entry in experiment [1], in [2], in experiment [3], in [4], in experiment [5] and in experiment [6] was “inactive” in each case. The Potency entry in experiment [7], in experiment [8], in experiment [9], in experiment [10], in experiment [11] and in experiment [12] was “inactive” throughout. The Potency result in [13], in experiment [14], in [15], in experiment [16], in [17] and in experiment [18] was “inactive” throughout. In addition, the Potency result in experiment [19] and in experiment [20] was “inactive” each time.

For the molecule `C=CCNC(N)=S`, the Potency entry in experiment [1], in experiment [2], in [3], in experiment [4], in experiment [5] and in experiment [6] was “inactive” throughout. Moreover, the Potency entry in experiment [7], in [8], in [9], in [10], in [11] and in [12] was “inactive” in each case. Moreover, the Potency result in experiment [13], in [14], in experiment [15], in experiment [16], in [17] and in experiment [18] was “inactive” in each case. Besides, in experiment [19], the Potency result is “inactive”.

For the molecule `CC1(C)NC(=O)NC1=O`, the Potency result in experiment [1], in experiment [2], in experiment [3], in experiment [4], in experiment [5] and in experiment [6] was “inactive” each time. For the same molecule, the Potency result in experiment [7], in experiment [8], in experiment [9], in experiment [10], in experiment [11] and in experiment [12] was “inactive” each time. For the same molecule, the Potency result in experiment [13], in [14], in [15], in [16], in experiment [17] and in [18] was “inactive” each time. For the same molecule, the Potency entry in experiment [19] and in experiment [20] was “inactive” in each case.
